The results in this text go back to PubChem BioAssay AID707 (Columbia University Molecular Screening Center, 2007).

In all, about 91,000 compounds went through this assay and about 310 (0.34%) were called active. Shown is part of a subset that was picked to be rich in actives. A number with no mark means an inactive call. Cut-off read from the data, not from the text of the source: active = inhibition above about 80%; inactive = the rest.

The assay deals with Bifunctional epoxide hydrolase 2 (Homo sapiens) (UniProt P34913). Description: sEH enzyme activity blockers – biochemical, human sEH, primary screen (AID 707). The note with it: recombinant human sEH enzymatic activity assay; at 2 µM; active compounds read high.
Sequence of Bifunctional epoxide hydrolase 2 (Homo sapiens) (P34913 whole entry, looked up): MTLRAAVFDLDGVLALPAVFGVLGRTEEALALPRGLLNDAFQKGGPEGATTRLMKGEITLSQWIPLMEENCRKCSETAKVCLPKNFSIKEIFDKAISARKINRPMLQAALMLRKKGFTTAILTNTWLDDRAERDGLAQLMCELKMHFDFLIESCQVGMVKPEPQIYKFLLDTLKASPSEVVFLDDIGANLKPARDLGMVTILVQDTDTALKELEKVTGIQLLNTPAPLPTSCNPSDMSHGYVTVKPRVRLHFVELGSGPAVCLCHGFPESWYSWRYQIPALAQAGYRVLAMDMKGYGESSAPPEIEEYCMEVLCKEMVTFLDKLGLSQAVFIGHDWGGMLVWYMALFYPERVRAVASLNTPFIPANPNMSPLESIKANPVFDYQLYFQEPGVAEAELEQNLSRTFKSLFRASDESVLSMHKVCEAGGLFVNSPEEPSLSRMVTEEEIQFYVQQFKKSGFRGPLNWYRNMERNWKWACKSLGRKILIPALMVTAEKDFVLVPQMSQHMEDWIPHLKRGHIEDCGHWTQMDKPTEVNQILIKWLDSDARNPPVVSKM
As to `N#C/C(=C/c1ccc(Cl)cc1)NC(=O)c1ccccc1`, the inhibition was 3.7%.

In the case of `O=C(CSc1ncnc2c1cnn2CCc1ccccc1)Nc1ccc(F)cc1`, the inhibition was 20.5%. For `COc1ccc(Cl)cc1NC(=O)CN(C)C(=O)CNC(=O)C12CC3CC(CC(C3)C1)C2`, the inhibition is 15.5%. As for `Cc1ccc(-c2nn(-c3ccccc3)cc2/C=N/NC(=O)c2ccc3c(c2)OCO3)cc1`, the figure is -6.2%; as for `O=C(c1cccc(F)c1)N1CCN(c2ccc([N+](=O)[O-])c(N3CCCCC3)c2)CC1`, 6.5%; as for `O=C(CCc1ccc(S(=O)(=O)N2CCOCC2)cc1)Nc1ccc2ccccc2c1`, 21.6%.

Consider `Cc1cc(C(=O)OCC(=O)Nc2ccc(F)c(F)c2)c(C)o1`, for which the inhibition is 7.9%. The figure for `CC(C)(CCl)C(=O)Nc1ccc(Sc2ccc(F)cc2)cc1` is 28.4%; for `O=C(CN1CCN(S(=O)(=O)c2ccc(Cl)s2)CC1)NCc1ccc(Cl)cc1` it is -1.1%. Take `O=C1CSC(c2ccccc2)N1c1nc(-c2ccc(Cl)cc2Cl)cs1` (stereo not given): the inhibition was 10.5%.

Consider `CC(C)C(OC(=O)c1cccs1)C(=O)NC1CCCCC1` (stereo not given), for which the inhibition is -8.3%. The figure for `CNC(=S)NNC(=O)c1sccc1OCc1ccccc1` is -3.9%; for `CCOC(=O)Nc1ccc(S(=O)(=O)N(C)C(C)C)cc1` it is 1.6%; for `CS(=O)(=O)N1CCN(c2ccc(C(=O)NC3C4CC5CC(C4)CC3C5)cc2[N+](=O)[O-])CC1` (stereo not given) it is -10.1%. As for `O=C(CCNS(=O)(=O)c1ccccc1C(F)(F)F)NCc1ccc2c(c1)OCO2`, the figure is -4.3%; as for `CCCCNC(=O)CSc1nc2ccc(NC(=O)CSc3nnc(COc4ccccc4C)n3C)cc2s1`, 88.5% (active). For the compound `CC(=O)Nc1cccc(/C(C)=N/NC(=O)c2ccccc2Cl)c1`, the inhibition was 7.7%. Regarding `Cc1noc(C)c1S(=O)(=O)N(CC(=O)NCc1ccc(Cl)cc1)c1ccc2c(c1)OCO2`, the inhibition is 14.5%.

Take `COc1ccc2c(c1)SC(C)CC2=O` (stereo not given): the inhibition was -11.8%. As for `CC(C)C(NS(=O)(=O)c1cccs1)C(=O)Nc1nc(C(C)(C)C)cs1` (stereo not given), the figure is 3.1%; as for `CC(=O)c1cnc(SCCN2C(=O)c3ccccc3C2=O)nc1C`, 8.1%; as for `Cc1ccccc1OC/C(O)=C(\C#N)c1nc2ccccc2[nH]1`, -13.4%. The figure for `O=C(Nc1ccc(-n2ccnc2P(=O)(O)c2ccccc2)cc1)c1ccccc1Br` is -9.1%; for `CC(=O)c1cn(CCCCCCCCCCn2cc(C(C)=O)c(=O)[nH]c2=O)c(=O)[nH]c1=O` it is -2%; for `Cc1ccc(OCC(=O)N/N=C/c2ccncc2)cc1` it is -19.2%.

Turning to `COCCCn1c(SCc2cccc(OC)c2)nc2cc(OC)c(OC)cc2c1=N`, the inhibition was 7.8%.

On to `Cc1ccc(-c2nnc(-n3nnc4ccccc43)c3ccccc23)cc1`, for which the inhibition is -3.9%. As for `O=C(CN1CCCCCC1)Nc1ccc(Br)cc1Br`, the figure is 9.4%; as for `O=C(NCCCN1CCCCC1)c1ccc2c(c1)NC(=O)C(N1CCOCC1)S2` (stereo not given), 10%; as for `CCOc1ccc(NC(=O)Nc2ccc(N(C)C(C)=O)cc2)cc1`, 82.3% (active). The figure for `O=C(CSCc1ccc([N+](=O)[O-])cc1)Nc1cccc(C(=O)Nc2ccccc2C(=O)O)c1` is -3.9%; for `O=C(Nc1ccn(Cc2ccccc2F)n1)c1ccc(COc2ccc(Cl)cc2Cl)o1` it is 1.6%. As for `ONC(=Nc1ccc(Cl)cc1)c1ccccc1Cl`, the figure is -9.2%. `Cc1nnsc1S(=O)(=O)Cc1ccccc1Cl`: the inhibition was 4.8%.

On to `CCCCNCc1ccc(SC)cc1`, for which the inhibition was 10.8%. As for `O=C(/C=C/c1ccc(Cl)cc1Cl)NCc1ccco1`, the figure is 19.3%; as for `O=C(ON=C1CCN(S(=O)(=O)c2ccccc2)CC1)c1ccc(Cl)cc1`, 2.3%; as for `O=c1cc(N2CCN(Cc3ccccc3)CC2)c(-c2ccccc2)n[nH]1`, 5.8%.

Turning to `CN(C)/C(CN1CCCCC1)=C1\N=C(c2ccccc2)OC1=O`, the inhibition is 6.9%. The figure for `CSCc1cc(N2CCOCC2)nc(SCc2ccc(Cl)cc2Cl)n1` is -22.1%; for `CC1(C)CC(=O)C(C=NCCN2CCN(C(=S)Nc3cccc(Cl)c3)CC2)=C(O)C1` it is 13.9%. As for `COc1ccc(OCC(=O)NN2Cc3ccccc3C2=N)cc1`, the figure is 4.7%.

For `CC1CCCCN1CC(=O)NCc1ccc2c(c1)OCO2` (stereo not given), the inhibition was 3.9%. In the case of `COc1ccc(-c2cc(C(=O)n3cnc4ccccc43)c3ccccc3n2)cc1`, the inhibition is -13.6%. On to `CC(=O)Nc1ccccc1C(=O)C(=O)Nc1ccc(F)cc1`, for which the inhibition is -20.5%. The figure for `COc1ccc(C(=O)Nc2ccccc2C(=O)N/N=C/c2ccccc2OC)cc1` is 4.7%.

`O=C(/C=C/c1ccccc1)N/C(=C/c1ccccc1)C(=O)Nc1ccccc1O`: the inhibition was 2.8%.

`O=C1c2ccccc2C(=O)c2c1cccc2N1CCN(CCO)CC1`: the inhibition is 5.4%. Take `Fc1ccccc1COc1ccccc1CNCc1ccncc1`: the inhibition was 5.2%.

In the case of `N#Cc1cc([N+](=O)[O-])ccc1Oc1cccc(/C=N/NC(=O)c2ccc(Cl)cc2)c1`, the inhibition was 18.1%. As for `Cc1ccccc1OCc1nnc(SCC(=O)N2c3ccccc3Sc3ccc(Cl)cc32)o1`, the figure is -2.3%; as for `Cc1nn(-c2ccccn2)c2c1C(c1ccncc1)C1=C(CC(C)(C)CC1=O)N2` (stereo not given), -0.7%.

With `CC1CCN(C(NC(=O)c2ccco2)C(=O)c2ccccc2)CC1` (stereo not given), the inhibition is -0.8%. As for `COc1ccc(CCNC(=S)NC(=O)/C=C/c2ccc(C)cc2)cc1OC`, the figure is -0.9%; as for `Cc1c(NC(=O)CCCOc2ccccc2)cccc1[N+](=O)[O-]`, 11.7%.
